# ChEMBL document CHEMBL1961873, “Compounds: GSK PKIS; Assays: Nanosyn kinase panel” (2012)
# Experiments:
# [1] = target: Platelet-derived growth factor receptor beta (Homo sapiens) (UniProt P09619); conditions: at 1 µM;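 note: each value is a mean percent inhibition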
# [2] = target: Tyrosine-protein kinase FRK (Homo sapiens) (UniProt P42685); conditions: at 0.1 µM
# [3] = target: Tyrosine-protein kinase FRK (Homo sapiens) (UniProt P42685); conditions: at 1 µM
# [4] = target: Protein-tyrosine kinase 2-beta (Homo sapiens) (UniProt Q14289); conditions: at 0.1 µM
# Protein-tyrosine kinase 2-beta (Homo sapiens), sequence (Q14289 whole entry, looked up): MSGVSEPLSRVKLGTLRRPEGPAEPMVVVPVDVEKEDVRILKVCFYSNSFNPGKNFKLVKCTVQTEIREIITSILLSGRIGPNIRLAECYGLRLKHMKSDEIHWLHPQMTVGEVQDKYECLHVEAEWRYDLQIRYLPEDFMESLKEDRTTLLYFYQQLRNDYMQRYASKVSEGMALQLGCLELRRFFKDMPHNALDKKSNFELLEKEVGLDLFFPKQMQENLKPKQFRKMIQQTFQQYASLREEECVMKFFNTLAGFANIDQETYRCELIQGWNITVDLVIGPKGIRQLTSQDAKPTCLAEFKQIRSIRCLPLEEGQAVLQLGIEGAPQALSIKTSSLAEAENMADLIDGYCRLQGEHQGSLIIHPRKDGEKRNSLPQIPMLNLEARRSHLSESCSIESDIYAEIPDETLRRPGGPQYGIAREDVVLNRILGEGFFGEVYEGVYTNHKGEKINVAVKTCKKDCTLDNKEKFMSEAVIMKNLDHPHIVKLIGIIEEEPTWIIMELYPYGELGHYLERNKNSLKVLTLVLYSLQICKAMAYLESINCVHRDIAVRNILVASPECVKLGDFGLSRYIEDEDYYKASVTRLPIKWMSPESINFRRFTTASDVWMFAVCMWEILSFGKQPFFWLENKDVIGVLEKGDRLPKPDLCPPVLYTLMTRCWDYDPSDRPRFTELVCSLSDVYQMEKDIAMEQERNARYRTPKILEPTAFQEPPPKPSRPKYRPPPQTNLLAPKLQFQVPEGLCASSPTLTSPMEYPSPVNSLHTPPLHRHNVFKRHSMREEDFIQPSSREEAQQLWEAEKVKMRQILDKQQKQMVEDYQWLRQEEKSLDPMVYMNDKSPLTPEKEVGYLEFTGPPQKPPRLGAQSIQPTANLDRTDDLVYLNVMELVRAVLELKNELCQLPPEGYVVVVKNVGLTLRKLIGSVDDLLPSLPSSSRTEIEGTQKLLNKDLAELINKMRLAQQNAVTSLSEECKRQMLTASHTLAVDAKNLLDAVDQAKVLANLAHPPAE
# [5] = target: Protein-tyrosine kinase 2-beta (Homo sapiens) (UniProt Q14289); conditions: at 1 µM
# [6] = target: Proto-oncogene tyrosine-protein kinase receptor Ret (Homo sapiens) (UniProt P07949); conditions: at 0.1 µM
# [7] = target: Proto-oncogene tyrosine-protein kinase receptor Ret (Homo sapiens) (UniProt P07949); conditions: at 1 µM
# [8] = test system: Proto-oncogene tyrosine-protein kinase receptor Ret (Homo sapiens), P07949 [V804L]; conditions: at 0.1 µM
# Proto-oncogene tyrosine-protein kinase receptor Ret (Homo sapiens), P07949 [V804L], sequence (P07949 whole entry V804L): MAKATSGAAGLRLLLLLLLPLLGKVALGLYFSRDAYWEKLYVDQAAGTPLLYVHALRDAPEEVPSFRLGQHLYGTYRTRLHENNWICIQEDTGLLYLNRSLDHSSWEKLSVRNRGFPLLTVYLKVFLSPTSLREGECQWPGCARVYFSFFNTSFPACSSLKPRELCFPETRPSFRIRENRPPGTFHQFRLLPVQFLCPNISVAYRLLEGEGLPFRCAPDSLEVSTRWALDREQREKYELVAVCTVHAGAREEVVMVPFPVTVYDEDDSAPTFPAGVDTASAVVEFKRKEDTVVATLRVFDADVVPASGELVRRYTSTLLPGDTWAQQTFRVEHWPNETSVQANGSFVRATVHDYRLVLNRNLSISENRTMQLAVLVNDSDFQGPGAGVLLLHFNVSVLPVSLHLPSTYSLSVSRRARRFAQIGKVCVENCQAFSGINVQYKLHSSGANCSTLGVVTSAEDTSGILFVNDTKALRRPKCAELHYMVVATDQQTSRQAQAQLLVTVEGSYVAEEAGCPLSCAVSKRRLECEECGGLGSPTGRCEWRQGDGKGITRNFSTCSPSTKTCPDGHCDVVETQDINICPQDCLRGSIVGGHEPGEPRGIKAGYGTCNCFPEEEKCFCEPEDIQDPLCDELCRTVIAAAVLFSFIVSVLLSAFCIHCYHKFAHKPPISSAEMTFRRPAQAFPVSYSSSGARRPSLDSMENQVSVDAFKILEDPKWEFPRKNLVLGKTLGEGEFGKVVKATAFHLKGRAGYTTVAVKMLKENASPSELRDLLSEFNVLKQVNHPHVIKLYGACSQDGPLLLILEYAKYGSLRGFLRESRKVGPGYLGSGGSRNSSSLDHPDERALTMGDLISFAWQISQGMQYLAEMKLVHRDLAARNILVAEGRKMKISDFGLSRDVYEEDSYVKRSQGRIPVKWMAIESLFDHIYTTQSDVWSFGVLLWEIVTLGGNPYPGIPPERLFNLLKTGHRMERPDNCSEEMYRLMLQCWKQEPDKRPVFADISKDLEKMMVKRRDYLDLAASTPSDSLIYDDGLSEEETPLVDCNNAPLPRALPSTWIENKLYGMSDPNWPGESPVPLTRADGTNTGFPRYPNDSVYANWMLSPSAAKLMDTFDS
# [9] = test system: Proto-oncogene tyrosine-protein kinase receptor Ret (Homo sapiens), P07949 [V804L]; conditions: at 1 µM
# [10] = test system: Proto-oncogene tyrosine-protein kinase receptor Ret (Homo sapiens), P07949 [Y791F]; conditions: at 0.1 µM
# Proto-oncogene tyrosine-protein kinase receptor Ret (Homo sapiens), P07949 [Y791F], sequence (P07949 whole entry Y791F): as the sequence (P07949 whole entry V804L) above, with Y791F, L804V counted along it
# [11] = test system: Proto-oncogene tyrosine-protein kinase receptor Ret (Homo sapiens), P07949 [Y791F]; conditions: at 1 µM
# [12] = target: Macrophage-stimulating protein receptor (Homo sapiens) (UniProt Q04912); conditions: at 0.1 µM
# [13] = target: Macrophage-stimulating protein receptor (Homo sapiens) (UniProt Q04912); conditions: at 1 µM
# [14] = target: Proto-oncogene tyrosine-protein kinase ROS (Homo sapiens) (UniProt P08922); conditions: at 0.1 µM
# [15] = target: Proto-oncogene tyrosine-protein kinase ROS (Homo sapiens) (UniProt P08922); conditions: at 1 µM
# [16] = target: Proto-oncogene tyrosine-protein kinase Src (Homo sapiens) (UniProt P12931); conditions: at 0.1 µM
# Proto-oncogene tyrosine-protein kinase Src (Homo sapiens), sequence (P12931 2-536 limits assumed): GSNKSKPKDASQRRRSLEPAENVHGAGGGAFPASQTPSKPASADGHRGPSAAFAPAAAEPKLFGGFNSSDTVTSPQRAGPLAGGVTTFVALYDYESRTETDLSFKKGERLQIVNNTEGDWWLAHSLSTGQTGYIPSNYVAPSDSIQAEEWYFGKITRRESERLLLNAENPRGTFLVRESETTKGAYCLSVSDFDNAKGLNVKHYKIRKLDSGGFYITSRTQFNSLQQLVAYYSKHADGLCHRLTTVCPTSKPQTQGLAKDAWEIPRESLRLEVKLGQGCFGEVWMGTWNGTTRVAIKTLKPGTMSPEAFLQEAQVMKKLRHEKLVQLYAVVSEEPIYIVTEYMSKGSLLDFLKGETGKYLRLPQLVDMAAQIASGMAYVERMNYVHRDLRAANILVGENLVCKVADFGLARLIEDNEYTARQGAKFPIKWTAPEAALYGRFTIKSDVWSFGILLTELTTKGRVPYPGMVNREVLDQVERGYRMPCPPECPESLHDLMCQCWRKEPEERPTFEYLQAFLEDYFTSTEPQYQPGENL
# [17] = target: Proto-oncogene tyrosine-protein kinase Src (Homo sapiens) (UniProt P12931); conditions: at 1 µM
# [18] = target: Tyrosine-protein kinase Srms (Homo sapiens) (UniProt Q9H3Y6); conditions: at 0.1 µM
# Tyrosine-protein kinase Srms (Homo sapiens), sequence (Q9H3Y6 whole entry): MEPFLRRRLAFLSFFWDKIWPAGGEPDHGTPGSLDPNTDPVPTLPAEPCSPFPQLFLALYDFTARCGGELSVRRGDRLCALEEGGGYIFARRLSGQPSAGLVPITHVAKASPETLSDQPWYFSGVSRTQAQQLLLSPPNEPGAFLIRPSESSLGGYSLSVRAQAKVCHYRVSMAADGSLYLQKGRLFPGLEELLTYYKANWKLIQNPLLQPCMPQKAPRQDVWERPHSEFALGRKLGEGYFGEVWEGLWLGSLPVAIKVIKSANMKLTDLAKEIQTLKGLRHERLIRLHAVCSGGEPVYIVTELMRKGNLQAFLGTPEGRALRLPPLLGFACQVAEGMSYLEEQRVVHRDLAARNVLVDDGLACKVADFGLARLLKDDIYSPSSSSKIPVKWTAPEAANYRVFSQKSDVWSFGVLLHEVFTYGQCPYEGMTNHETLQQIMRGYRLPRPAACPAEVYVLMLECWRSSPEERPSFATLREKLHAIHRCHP
# [19] = target: Tyrosine-protein kinase Srms (Homo sapiens) (UniProt Q9H3Y6); conditions: at 1 µM
# [20] = target: Tyrosine-protein kinase SYK (Homo sapiens) (UniProt P43405); conditions: at 0.1 µM;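 note: reported percentages are mean inhibition values for SYK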
# Tyrosine-protein kinase FRK (Homo sapiens), sequence (P42685 whole entry): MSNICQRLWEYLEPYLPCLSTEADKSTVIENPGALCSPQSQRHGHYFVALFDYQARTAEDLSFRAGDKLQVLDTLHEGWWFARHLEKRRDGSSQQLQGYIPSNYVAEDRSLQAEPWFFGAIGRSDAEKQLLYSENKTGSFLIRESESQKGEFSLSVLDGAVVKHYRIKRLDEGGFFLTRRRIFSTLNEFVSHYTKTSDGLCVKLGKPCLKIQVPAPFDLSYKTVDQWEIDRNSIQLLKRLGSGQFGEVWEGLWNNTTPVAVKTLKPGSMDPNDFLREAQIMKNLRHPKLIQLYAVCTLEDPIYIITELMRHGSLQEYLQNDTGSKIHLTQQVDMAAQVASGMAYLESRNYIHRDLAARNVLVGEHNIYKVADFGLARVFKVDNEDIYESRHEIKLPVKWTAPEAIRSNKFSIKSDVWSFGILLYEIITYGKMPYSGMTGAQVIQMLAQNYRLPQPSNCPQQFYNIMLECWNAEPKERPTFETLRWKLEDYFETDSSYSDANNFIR
SMILES,inhibition [1],inhibition [2],inhibition [3],inhibition [4],inhibition [5],inhibition [6],inhibition [7],inhibition [8],inhibition [9],inhibition [10],inhibition [11],inhibition [12],inhibition [13],inhibition [14],inhibition [15],inhibition [16],inhibition [17],inhibition [18],inhibition [19],inhibition [20]
COc1cc(C=NNc2ncnc3c2cnn3-c2ccccc2)ccc1O,68.9%,0.86%,3.44%,4.69%,14.2%,43.5%,80.6%,13.6%,46.3%,36.3%,75.1%,23.7%,64.5%,7.09%,31.2%,28.6%,79%,1.17%,4.56%,-2.75%
CNC(=O)c1cncc(/C=C/c2c(Cl)cccc2Cl)c1,17.8%,3.04%,11%,4.56%,7.83%,3.32%,12.3%,3.35%,10.2%,14.7%,14.9%,6.34%,-0.69%,11.1%,11.8%,14.3%,47.2%,1.5%,8.71%,1.45%
COc1cc(C)c(NC(=O)CN(C)C)cc1Nc1nc(Nc2cccc(F)c2C(N)=O)c2cc[nH]c2n1,15%,0.21%,1%,93.1%,98%,1.91%,5.56%,4.41%,20.7%,5.09%,2.8%,3.91%,3.91%,79.7%,86%,11.1%,6.65%,1.04%,1.18%,0.17%
[O-][S+]1CCN(Cc2ccc(-c3ccc4ncnc(Nc5ccc(OCc6ccccc6)c(F)c5)c4c3)o2)CC1,3.24%,0.91%,1.11%,2.85%,-2.53%,6.29%,9.08%,8.58%,5.31%,1.94%,5.92%,2.75%,7.9%,3.51%,1.61%,5.28%,8.51%,-1.06%,-3.12%,-2.3%
Nc1nc(-c2ccc3c(c2)C(=Cc2cc(Br)c(O)c(Br)c2)C(=O)N3)cs1,7.52%,0.6%,3.29%,-1.15%,6.43%,7.13%,12.3%,1.75%,9.79%,3.97%,7.25%,-0.43%,2.87%,2.9%,7.73%,0.53%,-0.25%,9.94%,53%,1.06%
COc1cc2ncn(-c3cc(O[C@H](C)c4ccccc4Cl)c(C(N)=O)s3)c2cc1OC,95.3%,2.17%,2.07%,10.3%,32.2%,18.2%,51.8%,19.5%,54.8%,20.7%,63.8%,14.8%,17.8%,10.7%,36.5%,7.81%,40.7%,2.69%,6.05%,1.76%
Cc1ccc(NC(=O)c2ccnc(N3CCCC3)c2)cc1-c1ccc(C(=O)NCC2CC2)cc1,13.4%,2.28%,2.38%,12.2%,9.43%,6.99%,9.44%,8.29%,9.54%,10.7%,11.4%,8.6%,6.95%,6.76%,12%,4.44%,9.16%,-3.02%,-4.02%,-0.79%
COc1ccc(COc2ccc(Cc3cnc(N)nc3N)cc2OC)cc1,10%,-0.22%,2.07%,-3.39%,-2.43%,9.65%,9.77%,6.53%,9.69%,12.4%,4.28%,1.99%,5.55%,5.47%,4.98%,3.77%,1.97%,1.82%,1.88%,1.51%
Fc1cccc(COc2ccc(Nc3ncnc4sc(-c5cccs5)cc34)cc2Cl)c1,4.24%,1.12%,2.35%,-5.04%,3.37%,3.97%,0.68%,0.76%,2.26%,1.05%,2.09%,-5.24%,-0.08%,5.26%,4.79%,2.2%,2.77%,-1.04%,-1.24%,0.32%
CCn1c(-c2nonc2N)nc2c(N3CCCC3)nccc21,8.55%,-0.17%,0%,1.2%,-3.88%,4.49%,20.8%,0.68%,-0.73%,0%,2.26%,1.7%,0.95%,4.19%,4.49%,-2.23%,-2.52%,0.27%,0.26%,-1.66%
Nc1ncnc2occ(-c3ccc(NC(=O)Nc4cc(C(F)(F)F)cc(C(F)(F)F)c4)cc3)c12,81.5%,1.36%,4.51%,8.32%,19.4%,76.4%,81.4%,38.4%,77%,60.7%,75.6%,-3.85%,7.91%,1.98%,15.9%,-4.73%,24.4%,-0.11%,-0.05%,-5.69%
CS(=O)(=O)CCNCc1ccc(-c2ccc3ncnc(Nc4ccc(OCc5cccc(F)c5)c(C(F)(F)F)c4)c3c2)o1,1.85%,2.17%,3.48%,9.54%,10.4%,6.1%,3.78%,1.9%,4.58%,2.66%,3.86%,3.73%,5%,6.01%,4.01%,-1.31%,8.28%,-1.21%,-1.42%,-6.45%
Nc1nc(-c2ccccn2)c(-c2ccc3ncccc3n2)s1,7.71%,2.13%,1.57%,8.82%,12.2%,1.19%,4.76%,1.3%,5.95%,2.3%,10.2%,3.66%,6.53%,2.94%,4.03%,0.7%,7.78%,-0.44%,-2.72%,-1.33%
Cn1cc(C=C2C(=O)Nc3cccnc32)c2ccccc21,42%,0.71%,3.75%,5.59%,25.2%,,,,,,,3.7%,0.13%,4.42%,10.1%,12.8%,42.2%,-1.82%,0.18%,3.56%
